According to PubChem BioAssay (Tox21):
Several values for one entry are separate records, joined by “and”; a condition that tells them apart may be missing. Identical values can stand only once. Inconclusive results are not listed. Activity calls are given as the source filed them. The call rests on the fitted dose curve; in most records, active means well fitted cell-killing curve with a large enough effect in the repeat runs; inconclusive means weak or mixed curves, or effect the other way; inactive means no such curve, though single readings can be large or run the other way.

test: qHTS assay to identify small molecule antagonists of the peroxisome proliferator-activated receptor gamma (PPARg) signaling pathway - cell viability counter screen (AID 743194); settings: PPARg-bla HEK293H viability, CellTiter-Glo luminescence, 17 h; Potency: co-treated with 50 nM rosiglitazone unless noted; series mostly up to 62.6 µM; activity change, negative = cytotoxicity: at the top concentration; further: nearly all actives have a fitted effect of over 55% in size
Text: U.S. Tox21 Program National Center for Advancing Translational Sciences [NCATS] NIH Chemical Genomics Center [NCGC] U.S. Environmental Protection Agency [EPA] National Institutes of Environmental Health Sciences [NIEHS] National Toxicology Program [NTP] U.S. Food and Drug Administration [FDA] Tox21 Assay Overview: The peroxisome proliferator-activated receptors (PPARs) are lipid-activated transcription factors of the nuclear receptor superfamily with three distinct subtypes namely PPAR alpha, PPAR delta (also called PPAR beta) and PPAR gamma (PPARg). All these subtypes heterodimerize with Retinoid X receptor (RXR) and these heterodimers regulate transcription of various genes. PPAR-gamma receptor (glitazone receptor) is involved in the regulation of glucose and lipid metabolism. To identify the compounds that activate PPAR-gamma signaling, GeneBLAzer PPAR gamma UAS-bla HEK293H cell line (Invitrogen, Carlsbad, CA, USA) containing a beta-lactamase reporter gene under the control of an Upstream Activator Sequence (UAS) was used to screen the Tox21 compound library. The cytotoxicity of the Tox21 compound library against the PPARg-bla cell line was tested in parallel by measuring the cell viability using CellTiter-Glo assay in the same wells.
Tox21 Assay Protocol Summary: PPARg-bla cells were dispensed at 3000 cells/5uL/well in 1536-well black wall/clear bottom plates using a Multidrop Combi (Thermo Fisher Scientific, Waltham, MA) dispenser. After the assay plates were incubated at 37 C and 5% CO2 for 5 h, 23 nL of compounds dissolved in DMSO, positive controls or DMSO only was transferred to the assay plate by a Pintool station (Kalypsys, San Diego, CA), followed by addition of 1ul Rosiglitazone (50 nM, final concentration in the wells). The assay plates were incubated at 37 C for 17 h, and then 1 uL of LiveBLAzerTM B/G FRET substrate was added using a Bioraptr Flying Reagent Dispenser (FRD) workstation (Beckman Coulter, Indianapolis, IN, USA). The assay plates were incubated at room temperature for 1 h and fluorescence intensity was measured by an Envision plate reader (PerkinElmer, Shelton, CT). For cell viability readout that measures cytotoxicity, 4 ul/well of CellTiter-Glo reagent was added into the assay plates using a Flying Reagent Dispenser. After 30 min incubation at room temperature, the luminescence intensity in the plates was measured using a ViewLux plate reader (PerkinElmer).
On the % scale 0 is the no-effect control and ±100 the full control effect; potency means the concentration at half of the fitted maximal effect.

| Compound | Potency | activity change, negative = cytotoxicity |
| --- | --- | --- |
| CCC(C)c1cc([N+](=O)[O-])cc([N+](=O)[O-])c1OC(=O)C=C(C)C (stereo not given) | 54.9 µM (active) | – |
| COc1cccc(C(=O)CCN[C@@H](C)[C@H](O)c2ccccc2)c1 | – | -4.12% (inactive) |
| c1ccc2c(c1)OCC(C1=NCCN1)O2 (stereo not given) | – | 14.6% (inactive) |
| FC(Cl)(Cl)Cl | – | 7.23% (inactive) |
| CC[C@H](C)[C@H]1O[C@]2(C=C[C@@H]1C)C[C@@H]1C[C@@H](C/C=C(\C)[C@@H](O[C@H]3C[C@H](OC)[C@@H](O[C@H]4C[C@H](OC)[C@@H](O)[C@H](C)O4)[C@H](C)O3)[C@@H](C)/C=C/C=C3\CO[C@@H]4[C@H](O)C(C)=C[C@@H](C(=O)O1)[C@]34O)O2 | 9.15 µM (active) | – |
| S=C=Nc1cccc2ccccc12 | – | -4.15% (inactive) |
| Oc1cc(Cl)c(Cl)c(Cl)c1 | 13.1 µM (active) | – |
| CCN(CC)C(=S)[S-].CCN(CC)C(=S)[S-].[Zn+2] | 2.17 µM (active) | – |
| CC(C)[C@H](C(=O)O[C@H](C#N)c1cccc(Oc2ccccc2)c1)c1ccc(Cl)cc1 | – | 17.3% (inactive) |
| N#CCCSCCC#N | – | 14.2% (inactive) |
| C=CCC1=C(C)C(OC(=O)C2C(C=C(C)C)C2(C)C)CC1=O (stereo not given) | 58.3 µM (active) | – |
| O=c1oc2ccccc2c(O)c1Cc1c(O)c2ccccc2oc1=O | – | -9.13% (inactive) |
| Cc1cc(N=Nc2ccccc2C)ccc1N | – | -10.7% (inactive) |
| O=[N+]([O-])c1cc(C(F)(F)F)c(Cl)c([N+](=O)[O-])c1Cl | 2.45 µM (active) | – |
| CN(C)C(=S)[S-].CN(C)C(=S)[S-].[Cu+2] | 2.12 µM (active) | – |
| N#CNC#N | – | -5.62% [at 81.1 µM, co-treated with 50 nM rosiglitazone] (inactive) |
| C[C@@H]1CC[C@@]2(OC1)O[C@H]1[C@@H](O)[C@H]3[C@@H]4CC[C@H]5C[C@@H](O[C@@H]6O[C@H](CO)[C@H](O[C@@H]7O[C@H](CO)[C@@H](O)[C@H](O[C@@H]8OC[C@@H](O)[C@H](O)[C@H]8O)[C@H]7O[C@@H]7O[C@H](CO)[C@@H](O)[C@H](O[C@@H]8O[C@H](CO)[C@@H](O)[C@H](O)[C@H]8O)[C@H]7O)[C@H](O)[C@H]6O)[C@H](O)C[C@]5(C)[C@H]4CC[C@]3(C)[C@H]1[C@@H]2C | 23.2 µM (active) | – |
| CCC[CH2][Sn]([CH2]CCC)([CH2]CCC)[O]C(=O)c1ccccc1 | 0.49 µM (active) | – |
| CCOC(=O)C1(c2ccccc2)CCN(CCC(C#N)(c2ccccc2)c2ccccc2)CC1 | – | -25.3% [at 62.6 µM] (inactive) |
| CCCCCCCCCCCCCN1CC(C)OC(C)C1 (stereo not given) | – | -20.4% (inactive) |

| Compound | Potency | activity change, negative = cytotoxicity |
| --- | --- | --- |
| O=C(CCl)Nc1ccccc1 | 15.5 µM (active) | – |
| CC(C)(C)c1cc([N+](=O)[O-])cc(C(C)(C)C)c1O | 6.16 µM (active) | – |
| CC(=O)/C=C/c1ccc2c(c1)OCO2 | – | -2.18% [at 81.1 µM, co-treated with 50 nM rosiglitazone] (inactive) |
| Clc1ccc(COC(Cn2ccnc2)c2ccc(Cl)cc2Cl)cc1 (stereo not given) | 20.4 µM (active) and 19.4 µM (active) and 29.8 µM (active) | – |
| C[C@H]1CC[C@@H]2[C@@H](C)[C@H]3[C@H](C[C@H]4[C@@H]5CC=C6CC(O[C@@H]7O[C@H](CO)[C@H](O)[C@H](O[C@@H]8O[C@H](CO)[C@@H](O)[C@H](O)[C@H]8O)[C@H]7O[C@H]7O[C@@H](C)[C@H](O)[C@@H](O)[C@H]7O)CC[C@]6(C)[C@H]5CC[C@]34C)N2C1 (stereo not given in full) | 8.99 µM (active) | – |
| Cc1cc(C)c(C2=C(OC(=O)CC(C)(C)C)C3(CCCC3)OC2=O)c(C)c1 | – | 8.03% [at 81.1 µM, co-treated with 50 nM rosiglitazone] (inactive) |
| CN(C)C1CSSSC1 | – | -7.56% (inactive) |
| CC(C)OC(=S)S | – | 9.6% (inactive) |
| O=C(CCCN1CCC2(CC1)C(=O)NCN2c1ccccc1)c1ccc(F)cc1 | – | -7.56% (inactive) |
| CC(=O)[O-].[Tl+] | – | 21.4% [at 81.1 µM, co-treated with 50 nM rosiglitazone] (inactive) |
| [Cd+2].[Cl-].[Cl-] | 1.55 µM (active) | – |
| O=C1c2ccccc2C(=O)C1C(=O)C(c1ccccc1)c1ccc(Cl)cc1 (stereo not given) | 11 µM (active) | – |
| O=c1[nH]c2ccccc2n1CCCN1CCC(n2c(=O)[nH]c3cc(Cl)ccc32)CC1 | – | -17% [at 62.6 µM] (inactive) |
| CCOCCOC(C)=O | – | 29.9% (inactive) |
| CN(C)c1ccc(N=Nc2ccccc2)cc1 | – | -0.3% (inactive) |
| CCCCCCCCCCCCBr | – | -10.5% (inactive) |
| Cn1cc(C2=C(c3cn(C4CCN(Cc5ccccn5)CC4)c4ccccc34)C(=O)NC2=O)c2ccccc21 | – | -12.1% (inactive) |
| O=C(O)c1cc[c]([Hg][Cl])cc1 | 38.9 µM (active) | – |
| CC(C)[C@H](C(=O)OC(C#N)c1cccc(Oc2ccccc2)c1)c1ccc(OC(F)F)cc1 (stereo not given in full) | – | -9.17% (inactive) |
| O=C(Nc1ccc2[nH]ccc2c1)c1cc2cc(F)ccc2n1Cc1cccc(F)c1 | 19.5 µM (active) | – |
